Assay outcomes deposited in PubChem by National Center for Advancing Translational Sciences (NCATS).
Compounds with a hit are over-represented: about 9.9% of the library has one in this group of screens.
SW480 rerep – inducers of DNA re-replication in SW480 colon cancer cells | actives 1.8% (n = 340,000) | AID 624297 | SW480 DNA re-replication, Hoechst DNA content imaging, 48 h | Potency, µM (doses to about 46.1 µM), without a hit: at the highest dose re-replication activation, most hits filed as activators; further: potency means the concentration at half of the fitted maximal effect; % of control where 0% means no effect; nearly all actives have a fitted effect of over 55% in size
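First, 250 cells per well were seeded. Next, compound or vehicle (23 nL) was pinned in, plates sat 48 hr at 37 C. Finally Hoechst was added for 40 min before fluorescence scanning.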
KB-V1 cytotox – KB-V1 MDR subline cytotoxicity. KB-V1 MDR cells viability, CellTiter-Glo, 72 h. Potency, µM (highest dose often 46.1 µM), most hits filed as cytotoxic. actives 3.4% (n = 400,000); further: potency means the concentration at half of the fitted maximal effect; on the % scale 0 is the no-effect control and ±100 the full control effect; nearly all actives have a fitted effect of over 60% in size
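KB-V1 cells (P-gp-expressing MDR subline of KB-3-1) in phenol-red-free DMEM with 10% FBS were exposed to library compounds over a concentration series for 72 h at 37 degrees C. Viability read by CellTiter-Glo luminescence; concentration-effect curves fitted after normalization.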
IL-1B inflam inh – blocks inflammasome-driven IL-1 beta release | THP-1 LPS/ATP IL-1B secretion, AlphaLISA, 16 h; stronger effect = lower value | activity change, % at 57.5 µM | actives 4.7% (n = 360,000) | AID 743279; in the data active means activity change below about -50%; inconclusive means mostly about -30% to -49%; further: on the % scale 0 is the no-effect control and ±100 the full control effect
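THP-1 cells pretreated 1 hr with compounds (up to 57.5 uM final), then stimulated with LPS (250 ng/mL final) plus ATP (1.25 mM final); secreted IL-1B measured by AlphaLISA after 16 hr, decreased signal indicating inhibition.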
KB-3-1 cytotox – KB-3-1 parental cell cytotoxicity; KB-3-1 viability, CellTiter-Glo ATP luminescence, 72 h; Potency, µM (highest dose often 46.1 µM), usual class: cytotoxic; actives 1.4% (n = 400,000); AID 1347075; further: potency means the concentration at half of the fitted maximal effect; on the % scale 0 is the no-effect control and ±100 the full control effect; nearly all actives have a fitted effect of over 60% in size
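Multi-concentration cytotoxicity screen in KB-3-1 cells grown in DMEM lacking phenol red with 10% FBS. After 72 h at 37 °C with compound, ATP-dependent luminescence was recorded.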
MCF10A rereplic – DNA re-replication induction in MCF 10a cells. MCF 10A DNA re-replication, Hoechst nuclear intensity, 48 h. Potency, µM (titrated, usually from 46.1 µM), without a hit: at the top dose activity, positive = re-replication, most hits filed as activators. actives 2.9% (n = 350,000). AID 624296; further: potency means the concentration at half of the fitted maximal effect; % of control where 0% means no effect; nearly all actives have a fitted effect of over 50% in size
Numbers without * were called inactive; i = inactive; ? = inconclusive; · = not tested or not shown; [ ] = dose if it differs, or a comment. Unless noted, the call rests on the fitted dose curve; in most records, active means well fitted curve in the direction sought with a large enough effect; inconclusive means small, poorly fitted or top-dose-only effect, or another doubt; inactive means no such curve, though single readings can be large; an effect the other way counts as inactive or inconclusive.

SMILES	SW480 rerep	KB-V1 cytotox	IL-1B inflam inh	KB-3-1 cytotox	MCF10A rereplic
COCc1cc(C)nc2sc(C(=O)NN)c(-n3cccc3)c12	-1%	i	39	i	-2%
O=C(NCc1cccn1Cc1ccccc1)Nc1cccc(C(F)(F)F)c1	·	i	·	i	·
C/C(=N/Nc1ccnc2cc(Cl)ccc12)c1ccc(O)cc1	-3%	i	-54*	i	?
Cc1cc(NC(=O)CN(C)C)c([N+](=O)[O-])cc1C	-1%	i	-12	i	2%
Cc1cccc(C)c1NC(=S)N1CCC(c2ccccc2)C1 (stereo not given)	-7%	?	-15	i	2%
O=C(CCOc1ccccc1)N1CCN(S(=O)(=O)c2ccccc2F)CC1	3%	21µM*	-7	i	3%
CCC(C)(C)n1nnnc1C(c1cc2cc(OC)ccc2[nH]c1=O)N1CCc2ccccc21 (stereo not given)	7%	18µM*	-1	?	-1%
COc1ccc(CN2CCCC(N3CCN(c4cccc(Cl)c4)CC3)C2)cc1OC (stereo not given)	-5%	i	-11	i	-1%
CCCCCCSc1ccc([C@@H]2[C@H]3C(=O)N(C)C(=O)[C@H]3[C@]3(C(=O)OC)CCCCN23)cc1OC	0%	i	-24	i	15µM*
COc1ccc(-c2c(C(=O)c3ccc(Br)cc3)[nH]c(N)c2C(=O)c2ccccc2)cc1OC	·	?	10	i	·
O=C1CC(c2cccc([N+](=O)[O-])c2)c2ccc3ccccc3c2N1 (stereo not given)	-2%	13µM*	-4	i	7%
COc1cccc(/C=C2\SC(=S)N(N3C(=O)CCCC3=O)C2=O)c1	5%	i	-24	i	?
CCCCN(C(=O)Cc1cccc(F)c1)c1c(N)n(CCC)c(=O)[nH]c1=O	0%	i	-1	i	-1%
COc1ccc(CC(=O)OCC(=O)N2N=C(c3ccccc3)CC2c2ccc(OC)cc2)cc1 (stereo not given)	24%	21µM*	-2	i	?
Cc1cc(N)nc(=O)n1C1CC(O)C(CO)O1 (stereo not given)	2%	i	6	i	-3%
CS(=O)(=O)c1nc(-c2ccccc2)cc(-c2ccccc2)c1C#N	6.5µM*	i	-56*	?	2.9µM*
O=C(Nc1ccc(F)cc1)c1ccccc1NS(=O)(=O)N1CCCC1	-1%	i	23	i	0%
COC(=O)c1[nH]c2c(c1C)C(=O)CC(c1ccccc1)C2 (stereo not given)	17%	0.58µM*	45	1.3µM*	13%
CCOc1ccc(N2C(=O)CC(Sc3nc(C)cc(C)c3C#N)C2=O)cc1 (stereo not given)	-2%	?	-8	i	2%
COc1ccc(C2CC(c3c(O)cc(C)oc3=O)=NCCS2)c(OC)c1 (stereo not given)	?	0.37µM*	-8	0.29µM*	1.1µM*
O=C(Nc1nc(-c2ccccc2)cs1)c1ccc(=O)[nH]c1	-8%	18µM*	-13	?	16%
CC1(C)C(=O)C=C(N2CCCCC2)c2ccccc21	·	i	10	i	·
O=C(OCC(O)C(O)C(O)C(SCc1ccccc1)SCc1ccccc1)c1ccccc1 (stereo not given)	?	i	-72*	i	?
CS(=O)(=O)N(CC(=O)Nc1cc(Cl)ccc1Cl)c1ccccc1	5%	16µM*	4	i	15%
N#CC(C#N)=C1C=CC=CN1/C(=C\c1ccco1)C(=O)c1ccccc1	?	?	-98*	?	2.6µM*
SMILES	SW480 rerep	KB-V1 cytotox	IL-1B inflam inh	KB-3-1 cytotox	MCF10A rereplic
CC1(C)C2C/C(=N\O)C(C)(/[N+]([O-])=C/c3cccc([N+](=O)[O-])c3)CC21 (stereo not given)	?	?	-26	i	-3%
Cc1cc(Cl)ccc1OCC(=O)NNC(=O)c1cnccn1	-4%	i	2	i	7%
CCn1c(C)nc2cc(C(=O)N3N=C(CCOC)CC3(O)C(F)(F)F)ccc21 (stereo not given)	-1%	i	0	i	10%
O=C(NC(=S)NCCc1ccccc1)c1cccc(Cl)c1	2%	?	-26	i	?
Cc1ccc(/C=C/C(=O)c2cc(Br)ccc2OC(=O)c2ccco2)cc1	?	?	-14	i	16µM*
O=C(NC(CO)(CO)CO)c1coc(=O)c(Br)c1	7.3µM*	i	-8	i	3.3µM*
O=C(NCCOc1ccccc1)c1cccc2c1C(=O)c1ccc(Cl)cc1S2(=O)=O	-10%	i	-81*	i	-13%
O=S(=O)(c1ccc(F)cc1)N1CCCC(c2nc(-c3ccc(F)cc3)no2)C1 (stereo not given)	-2%	i	-9	i	?
CCOC(=O)N1CCN(Cc2nc3cc(NC(=O)C(C)C)ccc3n2C(C)C)CC1	·	i	·	0.65µM*	·
COc1cc2c(cc1OC)C(COc1ccc3c(C)cc(=O)oc3c1)N(C(=O)c1cc(Cl)ccc1OC)CC2 (stereo not given)	·	i	·	i	·
CC1(C(=O)NCCCN2CCOCC2)Oc2cccnc2NC1=O (stereo not given)	-6%	i	5	i	-4%
CN1C(=S)SC(N(O)C(=O)Nc2ccc(Cl)c(Cl)c2)C1(C)C (stereo not given)	0%	18µM*	-14	?	?
COc1ccc(C(=O)OCc2c(-c3ccccc3)ncc3ccccc23)cc1	15µM*	i	0	i	16µM*
O=C(OCc1cn([C@@H]2CN(C(=O)C3CCCCC3)[C@@H](c3ccc(Cl)cc3)C[C@H]2O)nn1)c1ccccc1	·	i	4	i	·
COc1ccc(C2CC(=O)N(Cc3ccc(F)cc3)c3ccccc3S2)cc1OC (stereo not given)	·	16µM*	·	?	·
O=C1N/C(=N\N=C\c2cccnc2)SC1Cc1ccc(SC(F)F)cc1 (stereo not given)	25%	4.1µM*	107	?	?
O=C1NC(=S)S/C1=C\c1cc(Cl)ccc1Cl	-10%	?	-16	?	?
Cc1ccc(C)c(Cn2nnc3c(=O)[nH]c(C4CCN(S(=O)(=O)c5ccc(S(=O)(=O)N(C)C)cc5)CC4)nc32)c1	14%	i	?	i	4%
O=c1[nH]c(CSc2ncccn2)nc2c1cnn2-c1ccccc1	0%	?	-1	i	5%
Cc1csc(NC(=O)c2ccc(C)c(S(=O)(=O)N3CCCCC3)c2)n1	3%	9.2µM*	-1	?	7%
O=C(/C=C/c1cccs1)N1CCN(c2ccc(O)cc2)CC1	?	i	-2	?	16µM*
Cc1ccc(-n2nc(C)c3c(C)cc(=O)n(CC(=O)NC(C)c4ccccc4)c32)cc1 (stereo not given)	·	i	·	i	·
CC(C)(C)[C@@H]1CCC(=O)N(CC[C@H](Sc2ccccc2)c2ccccc2)CC1	-4%	?	?	?	?
C/C(=N\NC(=O)c1cccnc1)c1ccc(OC2OCCOC2Oc2ccc(/C(C)=N/NC(=O)c3cccnc3)cc2)cc1 (stereo not given)	?	i	30	i	1%[9.22 µM]
COc1ccc2oc(=N)c(C(=O)Nc3ccccc3)cc2c1	3%	i	14	i	13%
COc1ccc(S(=O)(=O)N2CCOCC2)cc1NC(=O)Cc1ccc2c(c1)OCCO2	-2%	18µM*	-14	i	-6%
